In the supplement of paper PMC7411054:

Key:
Assay in all cases: phenotypically active (imaging signature differs from DMSO and reproducible) at any of 0.3-9 uM (binary (1 = active, 0 = inactive)); higher = active
Details in all cases: treatment time: 24 h
A549-ACTB-RAB5A = tested on: A549-ACTB-RAB5A
Summary of the method: (§1)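 Two criteria together defined phenotypic activity: deviation and reproducibility. Deviation meant ≥3 of 4 wells beyond the 95th percentile of Euclidean distances in solvent control wells, and reproducibility meant a median replicate Pearson correlation above the 95th percentile of non-replicates. Wells had been treated for 24 h at 0.3, 1, 3 or 9 µM in fifteen gene-edited A549, HepG2 and WPMY1 reporter lines before live imaging.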

A549-CANX-COX4 = tested on: A549-CANX-COX4
Summary of the method: as §1

A549-GM130-SQSTM1 = tested on: A549-GM130-SQSTM1
Summary of the method: as §1

A549-TP53BP1-CLTA = tested on: A549-TP53BP1-CLTA
Summary of the method: as §1

A549-TUBA1B-RELA = tested on: A549-TUBA1B-RELA
Summary of the method: as §1

HepG2-ACTB-RAB5A = tested on: HepG2-ACTB-RAB5A
Summary of the method: as §1

HepG2-CANX-COX4 = tested on: HepG2-CANX-COX4
Summary of the method: as §1

HepG2-GM130-SQSTM1 = tested on: HepG2-GM130-SQSTM1
Summary of the method: as §1

HepG2-TP53BP1-CLTA = tested on: HepG2-TP53BP1-CLTA
Summary of the method: as §1

HepG2-TUBA1B-RELA = tested on: HepG2-TUBA1B-RELA
Summary of the method: as §1

WPMY1-ACTB-RAB5A = tested on: WPMY1-ACTB-RAB5A
Summary of the method: as §1

WPMY1-CANX-COX4 = tested on: WPMY1-CANX-COX4
Summary of the method: as §1

WPMY1-GM130-SQSTM1 = tested on: WPMY1-GM130-SQSTM1
Summary of the method: as §1

WPMY1-TP53BP1-CLTA = tested on: WPMY1-TP53BP1-CLTA
Summary of the method: as §1

WPMY1-TUBA1B-RELA = tested on: WPMY1-TUBA1B-RELA
Summary of the method: as §1

Measured: phenotypically active

O=c1[nH]cnc2c1ncn2[C@H]1CC[C@@H](CO)O1 [Didanosine]
inactive: A549-ACTB-RAB5A 0 | A549-CANX-COX4 0 | A549-GM130-SQSTM1 0 | A549-TP53BP1-CLTA 0 | A549-TUBA1B-RELA 0 | HepG2-ACTB-RAB5A 0 | HepG2-CANX-COX4 0 | HepG2-GM130-SQSTM1 0 | HepG2-TP53BP1-CLTA 0 | HepG2-TUBA1B-RELA 0 | WPMY1-ACTB-RAB5A 0 | WPMY1-CANX-COX4 0 | WPMY1-GM130-SQSTM1 0 | WPMY1-TP53BP1-CLTA 0 | WPMY1-TUBA1B-RELA 0

CO[C@@]12[C@H](COC(N)=O)C3=C(C(=O)C(C)=C(N)C3=O)N1C[C@@H]1N[C@@H]12 [mitomycin]
inactive: A549-ACTB-RAB5A 0 | A549-CANX-COX4 0 | A549-GM130-SQSTM1 0 | A549-TP53BP1-CLTA 0 | A549-TUBA1B-RELA 0 | HepG2-ACTB-RAB5A 0 | HepG2-CANX-COX4 0 | HepG2-GM130-SQSTM1 0 | HepG2-TP53BP1-CLTA 0 | HepG2-TUBA1B-RELA 0 | WPMY1-ACTB-RAB5A 0 | WPMY1-CANX-COX4 0 | WPMY1-GM130-SQSTM1 0 | WPMY1-TP53BP1-CLTA 0 | WPMY1-TUBA1B-RELA 0

NC(=O)c1ncn([C@@H]2O[C@H](CO)[C@@H](O)[C@H]2O)c1N
inactive: A549-ACTB-RAB5A 0 | A549-CANX-COX4 0 | A549-GM130-SQSTM1 0 | A549-TP53BP1-CLTA 0 | A549-TUBA1B-RELA 0 | HepG2-ACTB-RAB5A 0 | HepG2-CANX-COX4 0 | HepG2-GM130-SQSTM1 0 | HepG2-TP53BP1-CLTA 0 | HepG2-TUBA1B-RELA 0 | WPMY1-ACTB-RAB5A 0 | WPMY1-CANX-COX4 0 | WPMY1-GM130-SQSTM1 0 | WPMY1-TP53BP1-CLTA 0 | WPMY1-TUBA1B-RELA 0

NCCCC(O)(P(=O)(O)O)P(=O)(O)O [alendronate]
inactive: A549-ACTB-RAB5A 0 | A549-CANX-COX4 0 | A549-GM130-SQSTM1 0 | A549-TP53BP1-CLTA 0 | A549-TUBA1B-RELA 0 | HepG2-ACTB-RAB5A 0 | HepG2-CANX-COX4 0 | HepG2-GM130-SQSTM1 0 | HepG2-TP53BP1-CLTA 0 | HepG2-TUBA1B-RELA 0 | WPMY1-ACTB-RAB5A 0 | WPMY1-CANX-COX4 0 | WPMY1-GM130-SQSTM1 0 | WPMY1-TP53BP1-CLTA 0 | WPMY1-TUBA1B-RELA 0

CCn1c(=O)c2cc(C(N)=O)c(N)nc2n(C2CC2)c1=O
inactive: A549-ACTB-RAB5A 0 | A549-CANX-COX4 0 | A549-GM130-SQSTM1 0 | A549-TP53BP1-CLTA 0 | A549-TUBA1B-RELA 0 | HepG2-ACTB-RAB5A 0 | HepG2-CANX-COX4 0 | HepG2-GM130-SQSTM1 0 | HepG2-TP53BP1-CLTA 0 | HepG2-TUBA1B-RELA 0 | WPMY1-ACTB-RAB5A 0 | WPMY1-CANX-COX4 0 | WPMY1-GM130-SQSTM1 0 | WPMY1-TP53BP1-CLTA 0 | WPMY1-TUBA1B-RELA 0

NC12CC3CC(CC(C3)C1)C2 [amantadine]
inactive: A549-ACTB-RAB5A 0 | A549-CANX-COX4 0 | A549-GM130-SQSTM1 0 | A549-TP53BP1-CLTA 0 | A549-TUBA1B-RELA 0 | HepG2-ACTB-RAB5A 0 | HepG2-CANX-COX4 0 | HepG2-GM130-SQSTM1 0 | HepG2-TP53BP1-CLTA 0 | HepG2-TUBA1B-RELA 0 | WPMY1-ACTB-RAB5A 0 | WPMY1-CANX-COX4 0 | WPMY1-GM130-SQSTM1 0 | WPMY1-TP53BP1-CLTA 0 | WPMY1-TUBA1B-RELA 0

CCCCc1nc(Cl)c(CO)n1Cc1ccc(-c2ccccc2-c2nnn[nH]2)cc1 [losartan]
inactive: A549-ACTB-RAB5A 0 | A549-CANX-COX4 0 | A549-GM130-SQSTM1 0 | A549-TP53BP1-CLTA 0 | A549-TUBA1B-RELA 0 | HepG2-ACTB-RAB5A 0 | HepG2-CANX-COX4 0 | HepG2-GM130-SQSTM1 0 | HepG2-TP53BP1-CLTA 0 | HepG2-TUBA1B-RELA 0 | WPMY1-ACTB-RAB5A 0 | WPMY1-CANX-COX4 0 | WPMY1-GM130-SQSTM1 0 | WPMY1-TP53BP1-CLTA 0 | WPMY1-TUBA1B-RELA 0

CC(C)(C)NC[C@H](O)COc1cccc2c1CCCC2=O [levobunolol]
inactive: A549-ACTB-RAB5A 0 | A549-CANX-COX4 0 | A549-GM130-SQSTM1 0 | A549-TP53BP1-CLTA 0 | A549-TUBA1B-RELA 0 | HepG2-ACTB-RAB5A 0 | HepG2-CANX-COX4 0 | HepG2-GM130-SQSTM1 0 | HepG2-TP53BP1-CLTA 0 | HepG2-TUBA1B-RELA 0 | WPMY1-ACTB-RAB5A 0 | WPMY1-CANX-COX4 0 | WPMY1-GM130-SQSTM1 0 | WPMY1-TP53BP1-CLTA 0 | WPMY1-TUBA1B-RELA 0

CN(C)CCOC(=O)C(c1ccccc1)C1(O)CCCC1 (stereo not given) [cyclopentolate]
inactive: A549-ACTB-RAB5A 0 | A549-CANX-COX4 0 | A549-GM130-SQSTM1 0 | A549-TP53BP1-CLTA 0 | A549-TUBA1B-RELA 0 | HepG2-ACTB-RAB5A 0 | HepG2-CANX-COX4 0 | HepG2-GM130-SQSTM1 0 | HepG2-TP53BP1-CLTA 0 | HepG2-TUBA1B-RELA 0 | WPMY1-ACTB-RAB5A 0 | WPMY1-CANX-COX4 0 | WPMY1-GM130-SQSTM1 0 | WPMY1-TP53BP1-CLTA 0 | WPMY1-TUBA1B-RELA 0

O=C1c2ccccc2C(Cc2ccncc2)(Cc2ccncc2)c2ccccc21
inactive: A549-ACTB-RAB5A 0 | A549-CANX-COX4 0 | A549-GM130-SQSTM1 0 | A549-TP53BP1-CLTA 0 | A549-TUBA1B-RELA 0 | HepG2-ACTB-RAB5A 0 | HepG2-CANX-COX4 0 | HepG2-GM130-SQSTM1 0 | HepG2-TP53BP1-CLTA 0 | HepG2-TUBA1B-RELA 0 | WPMY1-ACTB-RAB5A 0 | WPMY1-CANX-COX4 0 | WPMY1-GM130-SQSTM1 0 | WPMY1-TP53BP1-CLTA 0 | WPMY1-TUBA1B-RELA 0

O=c1[nH]cnc2ccccc12
inactive: A549-ACTB-RAB5A 0 | A549-CANX-COX4 0 | A549-GM130-SQSTM1 0 | A549-TP53BP1-CLTA 0 | A549-TUBA1B-RELA 0 | HepG2-ACTB-RAB5A 0 | HepG2-CANX-COX4 0 | HepG2-GM130-SQSTM1 0 | HepG2-TP53BP1-CLTA 0 | HepG2-TUBA1B-RELA 0 | WPMY1-ACTB-RAB5A 0 | WPMY1-CANX-COX4 0 | WPMY1-GM130-SQSTM1 0 | WPMY1-TP53BP1-CLTA 0 | WPMY1-TUBA1B-RELA 0

NS(=O)(=O)c1cc2c(cc1Cl)NC(C1CC3C=CC1C3)NS2(=O)=O (stereo not given) [cyclothiazide]
inactive: A549-ACTB-RAB5A 0 | A549-CANX-COX4 0 | A549-GM130-SQSTM1 0 | A549-TP53BP1-CLTA 0 | A549-TUBA1B-RELA 0 | HepG2-ACTB-RAB5A 0 | HepG2-CANX-COX4 0 | HepG2-GM130-SQSTM1 0 | HepG2-TP53BP1-CLTA 0 | HepG2-TUBA1B-RELA 0 | WPMY1-ACTB-RAB5A 0 | WPMY1-CANX-COX4 0 | WPMY1-GM130-SQSTM1 0 | WPMY1-TP53BP1-CLTA 0 | WPMY1-TUBA1B-RELA 0
